Reference: the supplement of paper PMC11732987, “Enantioselective OTUD7B fragment discovery through chemoproteomics screening and high-throughput optimisation” (Communications Chemistry, 2025)

Experiments:
Test in all cases: log2 ratio of Biotin-Ahx-Ub-VS probe labelling (fragment/DMSO); higher = less target engagement (more negative = stronger competition), active = hit call of the paper (q ≤ 0.05, log2 ratio ≤ -1)
Details in all cases: compound concentration: 200 uM; treatment time: 3 h
OTUD6B = target: T1, OTUD6B (UniProt Q8N6M0)
T1 sequence (whole entry): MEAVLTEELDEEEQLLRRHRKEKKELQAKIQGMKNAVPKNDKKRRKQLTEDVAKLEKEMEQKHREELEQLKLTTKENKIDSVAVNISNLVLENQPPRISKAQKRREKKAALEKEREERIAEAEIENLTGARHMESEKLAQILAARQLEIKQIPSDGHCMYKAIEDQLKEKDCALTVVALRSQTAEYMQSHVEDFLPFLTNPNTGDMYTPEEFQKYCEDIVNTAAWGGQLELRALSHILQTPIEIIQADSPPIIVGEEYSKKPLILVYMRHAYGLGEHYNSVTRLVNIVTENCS
Summary of the method: (§1)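 HEK293T lysate, 495 µg per sample in Tris/CHAPS/IGEPAL buffer with protease inhibitors, was treated in triplicate with fragment at 200 µM or vehicle for 3 h and then with Biotin-Ahx-Ub-VS at 0.5 µM final for 1 h. Labelled DUBs were NeutrAvidin-enriched, digested with LysC and trypsin, and run by diaPASEF LC-MS/MS. Spectronaut label-free quantities were global-median-normalised, and values are average log2 fragment/vehicle ratios by unpaired t-test on proteins with ≥2 unique peptides.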

OTUD7B = target: T2, OTUD7B (UniProt Q6GQQ9)
T2 sequence (whole entry): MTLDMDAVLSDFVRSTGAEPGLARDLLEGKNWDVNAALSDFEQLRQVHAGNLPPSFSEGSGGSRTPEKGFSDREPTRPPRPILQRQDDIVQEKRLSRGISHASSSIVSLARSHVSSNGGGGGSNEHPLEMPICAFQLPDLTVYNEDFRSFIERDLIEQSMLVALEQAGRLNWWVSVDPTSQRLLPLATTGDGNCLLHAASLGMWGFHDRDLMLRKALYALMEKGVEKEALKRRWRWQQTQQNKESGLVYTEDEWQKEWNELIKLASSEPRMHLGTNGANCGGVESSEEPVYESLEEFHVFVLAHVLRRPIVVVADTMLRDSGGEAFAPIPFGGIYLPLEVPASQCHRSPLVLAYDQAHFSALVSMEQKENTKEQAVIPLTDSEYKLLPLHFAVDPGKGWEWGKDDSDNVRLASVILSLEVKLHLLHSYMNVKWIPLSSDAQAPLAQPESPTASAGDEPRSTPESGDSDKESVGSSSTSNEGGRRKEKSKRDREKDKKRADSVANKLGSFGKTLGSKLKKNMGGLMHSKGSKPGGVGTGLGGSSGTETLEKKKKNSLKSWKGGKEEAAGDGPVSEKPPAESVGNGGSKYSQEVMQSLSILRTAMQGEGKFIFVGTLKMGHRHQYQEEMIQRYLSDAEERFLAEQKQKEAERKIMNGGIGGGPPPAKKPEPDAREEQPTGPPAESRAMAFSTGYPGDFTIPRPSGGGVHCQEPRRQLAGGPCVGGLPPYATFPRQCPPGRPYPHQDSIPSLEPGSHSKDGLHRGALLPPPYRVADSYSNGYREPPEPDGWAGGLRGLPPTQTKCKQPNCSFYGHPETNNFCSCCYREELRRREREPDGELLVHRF
Summary of the method: as §1

PRPF8 = PRPF8 (UniProt Q6P2Q9)
Summary of the method: as §1

PSMD7 = target: T3, PSMD7 (UniProt P51665)
T3 sequence (whole entry): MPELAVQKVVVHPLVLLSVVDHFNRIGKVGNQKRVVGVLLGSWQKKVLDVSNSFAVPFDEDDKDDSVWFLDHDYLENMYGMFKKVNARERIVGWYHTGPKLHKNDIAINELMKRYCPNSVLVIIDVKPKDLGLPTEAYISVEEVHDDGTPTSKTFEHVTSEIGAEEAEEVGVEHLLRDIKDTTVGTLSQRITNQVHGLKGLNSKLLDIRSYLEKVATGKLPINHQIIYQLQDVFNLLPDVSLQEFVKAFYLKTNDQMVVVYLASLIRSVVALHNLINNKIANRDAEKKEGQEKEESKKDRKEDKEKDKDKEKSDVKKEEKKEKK
Summary of the method: as §1

UCHL1 = UCHL1 (UniProt P09936)
Summary of the method: as §1

UCHL3 = target: T4, UCHL3 (UniProt P15374)
T4 sequence (whole entry): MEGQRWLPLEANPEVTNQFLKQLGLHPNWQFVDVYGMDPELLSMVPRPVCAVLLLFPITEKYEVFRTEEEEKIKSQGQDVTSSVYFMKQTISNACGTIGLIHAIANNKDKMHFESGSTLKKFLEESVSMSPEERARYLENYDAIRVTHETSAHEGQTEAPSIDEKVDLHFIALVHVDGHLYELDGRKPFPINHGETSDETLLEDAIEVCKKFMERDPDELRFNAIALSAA
Summary of the method: as §1

UCHL5 = target: T5, UCHL5 (UniProt Q9Y5K5)
T5 sequence (whole entry): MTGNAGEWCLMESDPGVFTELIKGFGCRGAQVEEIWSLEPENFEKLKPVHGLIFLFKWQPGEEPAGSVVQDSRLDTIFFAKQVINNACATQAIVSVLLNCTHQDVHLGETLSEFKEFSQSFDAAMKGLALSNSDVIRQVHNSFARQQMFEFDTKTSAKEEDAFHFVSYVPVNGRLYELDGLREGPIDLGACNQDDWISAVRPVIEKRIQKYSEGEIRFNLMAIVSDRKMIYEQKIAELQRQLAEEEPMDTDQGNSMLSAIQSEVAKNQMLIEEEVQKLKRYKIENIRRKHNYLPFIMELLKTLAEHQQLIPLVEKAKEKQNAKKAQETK
Summary of the method: as §1

USP10 = USP10 (UniProt Q14694)
Summary of the method: as §1

USP15 = target: T6, USP15 (UniProt Q9Y4E8)
T6 sequence (whole entry): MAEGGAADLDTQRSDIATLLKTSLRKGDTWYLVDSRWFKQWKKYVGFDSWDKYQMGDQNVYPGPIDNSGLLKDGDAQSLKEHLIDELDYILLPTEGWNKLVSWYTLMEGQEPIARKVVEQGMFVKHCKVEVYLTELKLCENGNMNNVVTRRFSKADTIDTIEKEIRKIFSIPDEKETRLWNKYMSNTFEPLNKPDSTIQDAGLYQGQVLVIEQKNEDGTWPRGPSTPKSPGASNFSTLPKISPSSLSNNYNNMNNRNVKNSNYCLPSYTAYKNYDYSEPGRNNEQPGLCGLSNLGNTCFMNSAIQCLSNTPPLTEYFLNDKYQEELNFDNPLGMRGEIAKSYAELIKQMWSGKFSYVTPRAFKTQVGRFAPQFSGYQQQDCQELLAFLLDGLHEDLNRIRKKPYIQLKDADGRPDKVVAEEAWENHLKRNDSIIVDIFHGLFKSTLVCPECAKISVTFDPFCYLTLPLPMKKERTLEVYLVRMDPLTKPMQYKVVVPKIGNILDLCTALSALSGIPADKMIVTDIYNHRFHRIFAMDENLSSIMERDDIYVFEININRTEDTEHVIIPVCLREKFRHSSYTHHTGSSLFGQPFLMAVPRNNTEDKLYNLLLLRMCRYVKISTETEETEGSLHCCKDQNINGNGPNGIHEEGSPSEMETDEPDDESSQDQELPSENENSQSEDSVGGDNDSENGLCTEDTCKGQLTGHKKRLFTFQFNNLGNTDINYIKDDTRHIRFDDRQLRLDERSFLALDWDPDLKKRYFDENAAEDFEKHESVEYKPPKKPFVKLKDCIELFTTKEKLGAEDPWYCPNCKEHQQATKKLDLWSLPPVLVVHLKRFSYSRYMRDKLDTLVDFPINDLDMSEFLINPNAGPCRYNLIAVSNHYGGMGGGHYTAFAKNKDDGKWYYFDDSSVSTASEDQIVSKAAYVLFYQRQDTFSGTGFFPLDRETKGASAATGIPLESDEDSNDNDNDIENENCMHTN
Summary of the method: as §1

USP16 = USP16 (UniProt Q9Y5T5)
Summary of the method: as §1

Measured: log2 ratio of Biotin-Ahx-Ub-VS probe labelling

Sequence of USP16 (Q9Y5T5 whole entry, looked up): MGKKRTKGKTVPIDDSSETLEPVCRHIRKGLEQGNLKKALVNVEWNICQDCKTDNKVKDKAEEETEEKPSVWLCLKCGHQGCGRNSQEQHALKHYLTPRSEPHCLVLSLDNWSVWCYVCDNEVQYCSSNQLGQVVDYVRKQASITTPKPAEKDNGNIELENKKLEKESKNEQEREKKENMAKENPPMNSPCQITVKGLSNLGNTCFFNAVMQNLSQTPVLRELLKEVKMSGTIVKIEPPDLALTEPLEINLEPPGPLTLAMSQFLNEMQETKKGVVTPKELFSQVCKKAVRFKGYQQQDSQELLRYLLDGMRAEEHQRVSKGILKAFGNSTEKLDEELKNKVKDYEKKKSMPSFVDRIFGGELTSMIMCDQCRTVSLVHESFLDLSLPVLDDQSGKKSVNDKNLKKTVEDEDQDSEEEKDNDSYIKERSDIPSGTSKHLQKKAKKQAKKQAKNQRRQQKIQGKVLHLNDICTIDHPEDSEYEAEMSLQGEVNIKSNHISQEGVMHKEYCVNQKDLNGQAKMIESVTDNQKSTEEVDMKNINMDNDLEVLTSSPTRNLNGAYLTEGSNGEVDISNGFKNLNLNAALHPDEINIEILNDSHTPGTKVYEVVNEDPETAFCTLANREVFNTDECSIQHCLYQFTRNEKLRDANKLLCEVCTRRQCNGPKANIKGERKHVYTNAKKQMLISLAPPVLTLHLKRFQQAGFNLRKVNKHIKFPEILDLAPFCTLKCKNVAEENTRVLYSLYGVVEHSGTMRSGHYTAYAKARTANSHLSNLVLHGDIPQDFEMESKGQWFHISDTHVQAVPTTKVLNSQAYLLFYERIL
Sequence of UCHL1 (P09936 whole entry, looked up): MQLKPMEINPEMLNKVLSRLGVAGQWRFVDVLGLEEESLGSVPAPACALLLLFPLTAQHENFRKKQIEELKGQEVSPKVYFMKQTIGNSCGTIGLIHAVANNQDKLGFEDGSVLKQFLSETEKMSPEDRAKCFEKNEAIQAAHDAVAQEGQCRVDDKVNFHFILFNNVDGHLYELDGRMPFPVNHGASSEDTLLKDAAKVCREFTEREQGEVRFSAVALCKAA
Sequence of USP10 (Q14694 whole entry): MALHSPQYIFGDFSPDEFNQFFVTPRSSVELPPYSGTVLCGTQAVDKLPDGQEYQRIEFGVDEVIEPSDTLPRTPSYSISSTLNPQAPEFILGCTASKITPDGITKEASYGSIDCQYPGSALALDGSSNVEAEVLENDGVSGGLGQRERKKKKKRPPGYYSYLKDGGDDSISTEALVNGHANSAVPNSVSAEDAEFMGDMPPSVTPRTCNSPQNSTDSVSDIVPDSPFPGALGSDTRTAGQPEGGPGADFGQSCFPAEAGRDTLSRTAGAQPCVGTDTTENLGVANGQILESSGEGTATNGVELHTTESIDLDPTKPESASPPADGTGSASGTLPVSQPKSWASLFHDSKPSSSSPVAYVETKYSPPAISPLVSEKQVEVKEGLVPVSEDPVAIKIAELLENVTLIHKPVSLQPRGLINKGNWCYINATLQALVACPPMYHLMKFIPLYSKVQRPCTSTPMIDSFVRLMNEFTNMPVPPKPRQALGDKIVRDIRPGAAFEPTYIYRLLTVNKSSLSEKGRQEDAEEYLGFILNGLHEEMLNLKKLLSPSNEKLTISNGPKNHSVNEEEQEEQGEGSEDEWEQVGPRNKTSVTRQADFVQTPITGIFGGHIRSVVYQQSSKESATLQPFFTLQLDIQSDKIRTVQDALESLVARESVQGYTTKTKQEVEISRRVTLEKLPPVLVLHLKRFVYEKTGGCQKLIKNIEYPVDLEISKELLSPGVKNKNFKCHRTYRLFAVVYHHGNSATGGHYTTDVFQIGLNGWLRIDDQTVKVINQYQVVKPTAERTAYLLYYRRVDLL

CS(=O)(=O)c1ccc(CNC(=O)CCl)cc1
inactive: OTUD6B -0.168 | OTUD7B -0.575 | PRPF8 -0.126 | PSMD7 -0.155 | UCHL3 0.301 | UCHL5 -0.165 | USP10 -0.141 | USP15 -0.268 | USP16 -0.251
active: UCHL1 -1.33
